Assay [1] is described as follows: qHTS assay to identify small molecule antagonists of the thyroid receptor (TR) signaling pathway - cell viability counter screen (AID 743064). Also: nearly all actives have a fitted effect of over 50% in size. Also: potency is read from the fitted curve at half-maximal effect. The method, boiled down: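 GH3.TRE-Luc rat pituitary cells carrying a TRE-luciferase reporter were treated with compound plus 1 nM T3 (final) for 23.5 h at 37 °C. Viability was then read in the same wells by CellTiter-Fluor fluorescence after a further 30 min.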
Background: qHTS replaces the single test concentration by a dilution series.

Assay [2] is described as follows: qHTS assay to identify small molecule antagonists of the thyroid receptor (TR) signaling pathway (AID 743065). Also: nearly all actives have a fitted effect of over 55% in size. Also: potency is read from the fitted curve at half-maximal effect. In short, it runs like this:
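Antagonism measured as loss of luciferase signal in GH3 cells stably carrying a TRE-luciferase reporter, co-treated with compound and T3 (1 nM final) for 23.5 h at 37 C. Viability was read in the same well by CellTiter-Fluor.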

Assay [3] relates to thyroid hormone receptor (rat, GH3 cells). Description: qHTS assay to identify small molecule agonists of the thyroid receptor (TR) signaling pathway (AID 743066; calls by dose curve).
Assay [4] addresses Estrogen receptor (Homo sapiens) (UniProt P03372). Description: qHTS assay to identify small molecule antagonists of the estrogen receptor alpha (ER-alpha) signaling pathway (AID 743069; active = well fitted curve in the direction sought with a large enough effect in the signal ratio in the repeat runs, not every such curve was filed as active; the % refers to the signal ratio). The method, boiled down: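 ER-alpha-UAS-bla GripTite HEK293 line; 2% charcoal-stripped FBS overnight; plated, 4 hr 37C/5% CO2; cpd in DMSO + 17beta-estradiol, 18 hr 37C; LiveBLAzer B/G FRET substrate 2 hr RT; fluorescence intensity.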

The nature of assay [5]: qHTS assay to identify small molecule antagonists of the estrogen receptor alpha (ER-alpha) signaling pathway - cell viability counter screen (AID 743074; calls by dose curve;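 also: HEK293 cells carrying ER-alpha-UAS-bla reporter stimulated with 17beta-estradiol; nearly all actives have a fitted effect of over 45% in size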).
Assay [6] addresses Estrogen receptor (Homo sapiens) (UniProt P03372). Description: qHTS assay to identify small molecule agonists of the estrogen receptor alpha (ER-alpha) signaling pathway (AID 743075; calls by dose curve;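 also: HEK293 GripTite cells with ER-alpha and UAS-driven beta-lactamase reporter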).
Assay [7] shares this target. Description: qHTS assay to identify small molecule agonists of the estrogen receptor alpha (ER-alpha) signaling pathway using the BG1 cell line (AID 743079). Also: nearly all actives have a fitted effect of over 20% in size.
Assay [8] is described as follows: qHTS assay to identify small molecule antagonists of the estrogen receptor alpha (ER-alpha) signaling pathway using the BG1 cell line (AID 743080; calls by dose curve;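 also: BG1 cells stimulated with 17beta-estradiol alongside compound; series mostly up to about 70 µM; nearly all actives have a fitted effect of over 25% in size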). In short, it runs like this: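 Luciferase inhibition measured with ONE-Glo after 30 min at RT in BG1Luc4E2 cells given test compounds and 17beta-estradiol for 21.5 h at 37 C; CellTiter-Fluor viability read in the same wells beforehand.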

A short description of assay [9]: qHTS assay to identify small molecule antagonists of the estrogen receptor alpha (ER-alpha) signaling pathway using the BG1 cell line - cell viability counter screen (AID 743081).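 Also: compound given together with 17beta-estradiol as the ER stimulus; series mostly up to about 70 µM; nearly all actives have a fitted effect of over 45% in size.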
In another assay the target is Aromatase (Homo sapiens) (UniProt P11511). Description: qHTS assay to identify aromatase inhibitors (AID 743083). Also: series mostly up to about 70 µM; nearly all actives have a fitted effect of over 55% in size.
Sequence of Aromatase (Homo sapiens) (P11511 whole entry, looked up): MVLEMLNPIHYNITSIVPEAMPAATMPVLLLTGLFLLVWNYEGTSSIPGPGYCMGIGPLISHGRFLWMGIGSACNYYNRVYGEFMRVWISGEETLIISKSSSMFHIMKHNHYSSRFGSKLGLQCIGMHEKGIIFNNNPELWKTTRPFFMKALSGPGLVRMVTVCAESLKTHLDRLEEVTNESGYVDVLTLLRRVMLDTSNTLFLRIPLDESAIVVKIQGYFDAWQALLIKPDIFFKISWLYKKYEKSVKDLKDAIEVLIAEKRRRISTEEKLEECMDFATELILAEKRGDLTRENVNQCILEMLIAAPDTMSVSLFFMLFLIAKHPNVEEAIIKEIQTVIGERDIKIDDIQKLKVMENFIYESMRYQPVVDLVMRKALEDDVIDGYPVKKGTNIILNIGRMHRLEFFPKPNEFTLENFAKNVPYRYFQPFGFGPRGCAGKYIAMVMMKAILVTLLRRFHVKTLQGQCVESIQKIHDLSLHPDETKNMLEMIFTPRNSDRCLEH

Each structure is given as a SMILES string. Inconclusive results are not listed. Calls of active or inactive are those of the source. Unless noted, calls follow the shape of the dose curve; as a rule, active = well fitted curve in the direction sought with a large enough effect in the repeat runs; inconclusive = weak or mixed curves; inactive = no such curve, though single readings can be large; an effect the other way counts as inactive or inconclusive.

Sequence of Estrogen receptor (Homo sapiens) (P03372 whole entry, looked up): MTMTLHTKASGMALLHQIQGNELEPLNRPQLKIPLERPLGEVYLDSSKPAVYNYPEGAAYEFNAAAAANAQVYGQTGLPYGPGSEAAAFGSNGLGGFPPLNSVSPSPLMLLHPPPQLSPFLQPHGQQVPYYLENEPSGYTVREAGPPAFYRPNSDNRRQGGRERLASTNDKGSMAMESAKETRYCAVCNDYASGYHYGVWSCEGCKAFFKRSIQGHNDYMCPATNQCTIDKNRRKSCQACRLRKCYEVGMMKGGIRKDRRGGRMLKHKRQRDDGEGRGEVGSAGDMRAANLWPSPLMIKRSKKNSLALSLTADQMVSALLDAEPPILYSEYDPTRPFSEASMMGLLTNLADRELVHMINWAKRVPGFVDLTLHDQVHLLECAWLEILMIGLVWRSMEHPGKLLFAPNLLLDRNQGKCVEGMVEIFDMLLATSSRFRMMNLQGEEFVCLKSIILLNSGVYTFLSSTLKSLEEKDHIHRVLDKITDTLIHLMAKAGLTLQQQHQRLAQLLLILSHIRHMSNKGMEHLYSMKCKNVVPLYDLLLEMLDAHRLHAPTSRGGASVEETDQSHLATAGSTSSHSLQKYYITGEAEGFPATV

For the compound `CCCCC1CCC(=O)O1` (stereo not drawn), the Potency entry in [1], in assay [2], in assay [4], in assay [5], in assay [7] and in assay [9] was “inactive” throughout. In the assay with Aromatase (Homo sapiens), the Potency result is “inactive”. Moreover, the compound was called inactive in assay [3], in assay [6] and in assay [8].
With `COC(C)CCO` (stereo not drawn), the Potency result (in assay [1]; in [2]; in assay [5]; in [9]; in the assay with Aromatase (Homo sapiens)) was “inactive” in each case. Also, the call in [3] was inactive.
`Cc1cc2nc(N)sc2cc1C`: the Potency result (in assay [1]; in [2]; in [5]; in assay [9]; with Aromatase (Homo sapiens)) was “inactive” throughout. In assay [3], the result was inactive.
Consider `c1ccc(CN(CC2=NCCN2)c2ccccc2)cc1`, for which the Potency was 26.6 µM (active) in assay [1] and 23.7 µM (active) in assay [2]. Also, the result in assay [3], in [6] and in assay [8] was inactive. Further, the Potency result (in assay [5]; in [7]; in assay [9]; in the assay with Aromatase (Homo sapiens)) was “inactive” throughout.
As to `CCCCOc1cc(C(=O)NCCN(CC)CC)c2ccccc2n1`, the Potency in [1] is 11.4 µM (active); in [2] it was 10.1 µM (active). Besides, in assay [3], the compound was classed as inactive. In addition, the Potency result (in assay [5]; in assay [9]; in the assay with Aromatase (Homo sapiens)) was “inactive” throughout.
Consider `CC1=NN(c2cc(Cl)c(S(=O)(=O)O)cc2Cl)C(=O)C1N=Nc1ccc(S(=O)(=O)O)cc1` (stereo not drawn), for which the Potency entry (in assay [1]; in assay [2]; in assay [5]; in assay [9]; in the assay with Aromatase (Homo sapiens)) was “inactive” in each case. The call in assay [3] was inactive.
On to `CC(=O)Nc1ccc(C)c(Cl)c1`, for which the Potency entry (in assay [1]; in assay [2]; in [5]; in assay [9]; with Aromatase (Homo sapiens)) was “inactive” throughout. Further, in [3], the result was inactive.
On to `CC1(C)S[C@@H]2[C@H](NC(=O)C(C(=O)O)c3ccccc3)C(=O)N2[C@H]1C(=O)O` (stereo partly drawn), for which the Potency entry (in assay [1]; in [2]; in assay [5]; in assay [9]; in the assay with Aromatase (Homo sapiens)) was “inactive” in each case. For the same compound, in [3], the compound was called inactive.
In the case of `CC(=O)OC(C)OC(C)=O`, the Potency entry (in assay [1]; in assay [2]; in [5]; in assay [9]; with Aromatase (Homo sapiens)) was “inactive” in each case. For the same compound, the call in assay [3] was inactive.
As to `CCCCNc1cc(C(=O)O)cc(S(N)(=O)=O)c1Oc1ccccc1`, the Potency result (in assay [1]; in [2]; in assay [5]; in assay [9]; with Aromatase (Homo sapiens)) was “inactive” throughout. In addition, the call in assay [3] was inactive.
Consider `COc1cc2c(cc1N)oc1ccccc12`, for which the Potency entry (in assay [1]; in assay [2]; in assay [5]; in [9]; with Aromatase (Homo sapiens)) was “inactive” in each case. Besides, the compound was classed as inactive in assay [3].
As for `CCN(CC)C(=O)N(CC)CC`, the Potency result (in [1]; in assay [2]; in [5]; in [9]; with Aromatase (Homo sapiens)) was “inactive” each time. In addition, the compound was called inactive in assay [3].
Consider `NC(=O)Cc1cccc(C(=O)c2ccccc2)c1N`, for which the Potency result (in assay [1]; in [2]; in assay [5]; in assay [9]; with Aromatase (Homo sapiens)) was “inactive” each time. The compound was called inactive in [3].
For `Cc1c(N)cccc1N`, the Potency entry in assay [1], in assay [2], in assay [5] and in assay [9] was “inactive” in each case. For the same compound, the compound was classed as inactive in [3].
For the compound `C=CC(C)(O)CC/C=C(\C)CCC=C(C)C` (stereo not drawn), the Potency entry (in [1]; in assay [2]; in assay [5]; in [9]; with Aromatase (Homo sapiens)) was “inactive” throughout. Moreover, in assay [3], the compound was classed as inactive.
`ClC(Cl)Cl`: the Potency entry (in assay [1]; in assay [2]; in assay [5]; in assay [9]; in the assay with Aromatase (Homo sapiens)) was “inactive” throughout. The outcome in assay [3] was inactive.
As to `CCC(=O)O[C@]1(C(=O)SCF)[C@H](C)C[C@H]2[C@@H]3C[C@H](F)C4=CC(=O)C=C[C@]4(C)[C@@]3(F)[C@@H](O)C[C@@]21C`, the Potency result (in [1]; in assay [2]; in assay [5]; in assay [7]; in assay [9]; with Aromatase (Homo sapiens)) was “inactive” in each case. Further, the result in [3] and in assay [6] was inactive.
On to `C[C@@H](N)C(=O)O`, for which the Potency entry (in assay [1]; in assay [2]; in assay [5]; in assay [9]; with Aromatase (Homo sapiens)) was “inactive” each time. Moreover, in assay [3], the compound was called inactive.
Regarding `OCCN1CCN(CCO)CC1`, the Potency result (in assay [1]; in [2]; in [5]; in assay [9]; with Aromatase (Homo sapiens)) was “inactive” in each case. Also, in assay [3], the call was inactive.
Consider `CCCCNCCCC`, for which the Potency entry (in [1]; in assay [2]; in [5]; in assay [9]; with Aromatase (Homo sapiens)) was “inactive” in each case. Moreover, the compound was classed as inactive in [3].
Turning to `COC(=O)c1ccc(OC)cc1`, the Potency entry (in [1]; in [2]; in assay [5]; in assay [9]; in the assay with Aromatase (Homo sapiens)) was “inactive” in each case. In assay [3], the call was inactive.
As to `NC/C=C/C(=O)O`, the Potency result (in assay [1]; in assay [2]; in [5]; in assay [9]; with Aromatase (Homo sapiens)) was “inactive” throughout. The call in assay [3] was inactive.
`C=CC1CO1` (stereo not drawn): the Potency result (in [1]; in assay [2]; in assay [5]; in [9]; in the assay with Aromatase (Homo sapiens)) was “inactive” throughout. For the same compound, the result in assay [3] was inactive.
As for `C=O`, the Potency result (in assay [1]; in assay [2]; in assay [5]; in [9]; in the assay with Aromatase (Homo sapiens)) was “inactive” in each case. Moreover, the call in assay [3] was inactive.
For the compound `CN1[C@@H]2CC[C@H]1CC(OC(=O)c1c[nH]c3ccccc13)C2` (stereo partly drawn), the Potency is 23.7 µM (active) in assay [1] and 26.6 µM (active) in [2]. In addition, the compound was called inactive in [3]. The Potency entry (in assay [5]; in assay [9]; with Aromatase (Homo sapiens)) was “inactive” in each case.
On to `CC1CN(c2ccccc2)NC1=O` (stereo not drawn), for which the Potency entry (in assay [1]; in assay [2]; in assay [5]; in [9]; with Aromatase (Homo sapiens)) was “inactive” each time. For the same compound, in [3], the outcome was inactive.
As for `O=C(O)[C@@H](O)[C@H](O)[C@H](O)[C@@H](O)C(=O)O`, the Potency result (in assay [1]; in assay [2]; in assay [5]; in [9]; with Aromatase (Homo sapiens)) was “inactive” each time. Besides, the compound was classed as inactive in assay [3].
With `Cc1ccc([N+](=O)[O-])c(N)c1`, the Potency entry (in assay [1]; in [2]; in assay [5]; in assay [9]; with Aromatase (Homo sapiens)) was “inactive” each time. The outcome in assay [3] was inactive.
`Cc1c(C(=O)NCCO)[n+](=O)c2ccccc2n1[O-]`: the Potency entry (in assay [1]; in assay [2]; in assay [5]; in [9]; with Aromatase (Homo sapiens)) was “inactive” in each case. Also, the compound was classed as inactive in assay [3].
On to `CC1(C)C(=O)N(Cl)C(=O)N1Br`, for which the Potency entry (in [1]; in assay [2]; in [5]; in [9]; with Aromatase (Homo sapiens)) was “inactive” in each case. In assay [3], the result was inactive.
For the compound `Cc1ccc([N+](=O)[O-])cc1Cl`, the Potency entry (in assay [1]; in [2]; in assay [5]; in assay [9]; in the assay with Aromatase (Homo sapiens)) was “inactive” throughout. For the same compound, in assay [3], the compound was classed as inactive.
On to `CC1=C2[C@H](/C=C(\C)C(=O)O)CC[C@@H](C)[C@H]2CC1`, for which the Potency entry (in assay [1]; in [2]; in [5]; in assay [9]; with Aromatase (Homo sapiens)) was “inactive” each time. The result in [3], in [6] and in [8] was inactive.
Consider `CCNCCO`, for which the Potency entry (in [1]; in [2]; in assay [5]; in assay [9]; with Aromatase (Homo sapiens)) was “inactive” in each case. Moreover, the outcome in assay [3] was inactive.
